Reference: the supplement of paper PMC6555819

Tests used:
Test in all cases: PBM binding z-score (relative to random genomic background probes); higher = stronger binding; sequences stand for … in GC…GCGATTGACAGCGTAGAATGAAGG
[1] = tested on: RARb homodimer (NR concentration 270 nM)
Outline: (§1)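 Binding z-scores take random background probes as their reference. They come from custom Agilent 4×180K protein-binding microarrays incubated 1 h with ligand-free nuclear receptor dimers, with antibodies against each partner (one per run) detecting binding. Scanned fluorescence was regression-normalized.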

[2] = tested on: RARg:RXRa (NR concentration 270 nM, RXRa partner concentration 90 nM)
Outline: as §1

[3] = tested on: RARg homodimer (NR concentration 270 nM)
Outline: as §1

[4] = tested on: RXRa DBDmut IVT, anti-RXR (DBD mutation: RXRa K156A/R161A, NR concentration 90 nM)
Outline: as §1

[5] = tested on: RXRa homodimer (NR concentration 180 nM)
Outline: as §1

[6] = tested on: THRa:RXRa (NR concentration 90 nM, RXRa partner concentration 90 nM)
Outline: as §1

[7] = tested on: THRa homodimer (NR concentration 90 nM)
Outline: as §1

[8] = tested on: VDR homodimer (NR concentration 270 nM)
Outline: as §1

| Sequence | PBM binding z-score [1] | PBM binding z-score [2] | PBM binding z-score [3] | PBM binding z-score [4] | PBM binding z-score [5] | PBM binding z-score [6] | PBM binding z-score [7] | PBM binding z-score [8] |
| --- | --- | --- | --- | --- | --- | --- | --- | --- |
| GCGACAGGGGCATCAGCAGGTTACCATAACTTAA | 1.23 | 1.9 | 0.934 | 0.988 | 0.871 | 1.61 | 0.015 | 0.188 |
| TCTTGTAGATCAAGCAGGTTAATAAAGCCTGAGT | -0.223 | -0.313 | -0.28 | 0.435 | 0.2 | 0.0183 | -0.531 | 0.0475 |
| CCTACTGGGCCATTCAGAGGTCATTGACCATATG | 4.16 | 4.57 | 3.23 | 0.945 | 3.98 | 3.28 | 1.45 | 3.34 |
| GCAGACAGGTAAAACGCAGGTAACTCAGGGTGGC | 0.258 | -0.164 | -0.43 | -0.576 | 0.223 | 0.964 | -0.354 | -0.545 |
| TCTTGCAGATCAAAGGTTAAGAAAGCCGAAGCCT | 1.18 | 1.47 | 0.521 | 0.00809 | 3 | 1.26 | -0.786 | -0.402 |
| ACTAGTTGGTCCGCTGAGGTCACACACAATTCGG | 3.85 | 3.69 | 2.81 | 1.37 | 3.71 | 4.4 | 5.42 | 4.08 |
| GCTAGCAGGCCATTTGGGACACTCAATGACGGGC | -0.366 | -0.267 | 0.308 | -0.237 | -0.122 | 0.63 | -0.00643 | -0.65 |
| CCGACTGGGCCACGAAAGGTCATTGATTCAGTGA | 4.83 | 4.59 | 4.35 | 0.758 | 4.99 | 3.87 | 0.668 | 1.78 |
| CCGACTGGGACATAAGGTTACCATAAGCCAGCCC | 1.42 | 0.813 | 0.738 | -0.237 | 1.01 | 2.26 | 1.7 | -0.0177 |
| ACAGACAGGTGACGAAGGTAACTCAGGCTATCAT | 0.451 | 0.549 | 0.697 | -0.564 | 0.578 | 1.03 | 0.0235 | -0.374 |
| CCGACTGGGGCAGAGAGGTTACCATACCATCCGG | 1.54 | 1.33 | 1.2 | -0.642 | 1.23 | 1.02 | -0.309 | 0.35 |
| ACTATTAGTTGACTTAGGACAACCGATACGACGC | 0.766 | 0.732 | 1.04 | 0.853 | 0.557 | 2.12 | 1.88 | 0.342 |
| GCTTACGGGTCTAAGGTTATAGCATGAATAGAAT | 0.97 | 0.869 | 0.598 | 1.27 | 1.46 | 2.16 | 1.21 | 1.04 |
| AATGCAGGGTCACTAGGCCAGAGTAGGTACGAAT | 3.32 | 5.29 | 4.82 | 2.75 | 5.37 | 3.27 | 0.736 | 2.33 |
| ATCTCTAGGTAAAAGTTCAGTGAGTCCCGAGGAT | 2.32 | 1.86 | 1.93 | 0.855 | 1.73 | 1.13 | 0.291 | 2.34 |
| TCATATGGGTAATACAGGTGAAAGTCGGCATCTA | 0.197 | 0.414 | 0.489 | 0.75 | 0.794 | 0.846 | -0.109 | -0.42 |
| TCTAGTTGGTCACGGAGGTCATACACGACGGGTA | 4.18 | 4.45 | 4.21 | 1.16 | 4.65 | 3.5 | 2.17 | 3.53 |
| TCGAGTAGGTTAGTCGGGCCATTCAGCCAACATA | -0.0179 | -0.285 | -0.251 | -0.153 | -0.135 | 0.516 | -0.252 | -0.149 |
| CCGAGTAGATTATGGGGCATTCAGGCAACGGTGA | 0.0129 | -0.113 | 0.0692 | 0.349 | -0.0432 | 0.271 | -0.141 | -0.481 |
| TCCGACAGGTGAAGGTAACTCAGGTACGCAGTCG | 0.334 | 0.325 | 0.374 | 0.258 | 0.788 | 1.3 | -0.0593 | 0.0508 |
| ATCGAAAGGTCGACGACGTGAGTATACACCGTTT | 2.21 | 4.04 | 3.8 | 1.3 | 3.94 | 1.73 | -0.597 | 0.228 |
| CCTCGGGGGACAGAAGGTCAGAGCTGTCCGCTTT | 3.57 | 4.6 | 4.23 | 0.388 | 2.83 | 3.31 | 0.175 | 0.0933 |
| CAGCCTAGGTCAGGGCCAATATAGGAGGAACGTT | 2.42 | 3.05 | 3.61 | 0.0153 | 1.69 | 2.07 | 0.573 | 0.171 |
| GCACCAAGGTGAATAGGTCGTTGATGAGTAGGCG | 1.77 | 2.42 | 1.1 | 0.00127 | 1.77 | 1.63 | 0.229 | -0.0787 |
| TCGAGTAGGTTAGGGGCTTTCAGAATGGCGTCGA | 0.146 | -0.192 | -0.707 | 0.128 | 0.00359 | -0.109 | 0.122 | -0.301 |
| CGAACTAGGTCAACCAGGACAGTGAATACATTGA | 3.24 | 4.4 | 5.25 | 1.8 | 2.99 | 3.53 | 1.82 | 1.85 |
| CCTCCGAGGACAGAAGGTCAGAGCTGTCCGCTTT | 3.67 | 3.52 | 3.34 | 0.589 | 2.37 | 2.76 | 1.17 | 0.494 |
| TCCAGTAGGTTAGGGGCATTCAGAATGGCGTCGA | 0.983 | 0.561 | 0.313 | 1.16 | 1.06 | 0.915 | 0.179 | 0.877 |
| TGAATGAGGTTAAAGAACAGGGAACGTGGCGTCG | 0.64 | 1.86 | 1.5 | 1.33 | 2.68 | 2.03 | 0.34 | 0.66 |
